Assay [1] is described as follows: liver-stage malaria parasite growth inhibition, primary screen, cell-based, HepG2, luciferase luminescence, HepG2 viability (AID 624349; in the data active = parasite load remaining mostly below about 12%, no sharp cut-off; inactive = mostly above about 10%;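 note: 100% = mean of DMSO negative control wells on the same plate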). The note with it: P. berghei liver stage in HepG2, luciferase luminescence, concentration not given here; parasite load remaining: stronger effect = lower value; viability: measured here: HepG2 viability without parasites.
Assay [2] can be described thus: stimulators of nuclear beta-catenin in C2C12, primary screen, imaging, WNT3A-conditioned medium, mouse C2C12, NPC library (AID 1117326; in the data active = nuclear beta-catenin stimulation mostly above about 4.2%, no sharp cut-off; inactive = mostly below about 10%). The note with it: stronger effect = higher value.
The nature of assay [3]: stimulators of insulin release from INS-1E, primary screen, cell-based, 5 mM glucose, NPC library (AID 1117329;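 active = compound raises insulin release from rat beta cells at 5 mM glucose, no numeric limit stated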). The note with it: rat INS-1E insulin secretion, at 10 µM, stronger effect = higher value.
Assay [4] can be described thus: growth inhibition of GSK3B-pretreated HCT116 cells – cell-based, CellTiter-Glo, 0.2 to 20 µM (AID 1117336;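 active = compounds lowering colon cancer cell viability after pretreatment blocking the GSK3B kinase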). The note with it: HCT116 viability after GSK3B inhibitor, at 20 µM, stronger effect = higher value.
The nature of assay [5]: inhibition of endothelial tube formation, primary screen, imaging, VEGF stimulated, CD31 staining, tube area, NPC library (AID 1117340;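 active = compound that reduces growth-factor-driven endothelial tube area in a mixed cell culture, no cutoff stated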). The note with it: VEGF-stimulated ADSC/ECFC co-culture, at 10 µM, stronger effect = higher value.
Assay [6] can be described thus: glucagon-like peptide 1 release enhancers, primary assay, NCI-H716 cell line, NPC library (AID 1117341;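 active = compound raises GLP1 secretion from the human gut endocrine cells, with no numeric limit stated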). The note with it: NCI-H716 cells, at 10 µM, stronger effect = higher value.
Assay [7] in a line: HCT116 colon cancer cell growth inhibition, primary screen, CellTiter-Glo luminescence, NPC library (AID 1117342;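 active = compounds that lower survival of HCT116 colon cancer cells in the luminescence readout, no numeric limit stated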). Particulars: at 20 µM (top of the series). In general terms: Cellular ATP, detected with luciferase, serves as a proxy for viable cell number.
Assay [8] is described as follows: CellTiter-Glo luminescent readout of SW480 viability loss, NPC library primary (AID 1117343;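 active = compounds that lower viability of the colon cancer cells in the luminescence readout, with no numeric limit stated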). Particulars: CellTiter-Glo luminescence; at 20 µM (top of the series).
A short description of assay [9]: decreased DLD-1 cellular survival, CellTiter-Glo luminescent readout, NPC compound collection, primary HTS (AID 1117346;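 active = compounds that lower survival of DLD-1 colon cancer cells in the luminescence readout, no cutoff given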). Particulars: DLD-1 viability, CellTiter-Glo luminescence; at 20 µM (top of the series).
A short description of assay [10]: sensitizers of A549 cells to miR-34 induction, primary screen, imaging, A549 dox-inducible miR-34, nuclei and caspase counts (AID 1347080;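 active = compounds whose cell count with miR-34 switched on is under 0.7 times the count with it off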). Particulars: A549 miR-34 inducible, Hoechst nuclei count, 48 h.
Assay [11] is described as follows: survival rescue of mitochondrial mutant cells in low glucose, primary screen, MELAS cybrids, Rieske KO mouse fibroblasts, CellTiter-Glo (AID 1508586;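 active = mean z-score across replicates of 1.96 or higher in either the MELAS or the Rieske mutant cell line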;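 note: z relative to plate mean and SD of compound and empty wells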).
A short description of assay [12]: viability rescue of complex I mutant cybrids, primary screen, cell-based, galactose medium, ATP luminescence (AID 1645843).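 Note: positive z means more ATP and so rescue of galactose-driven cybrid death.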 Particulars: complex I mutant cybrid cells, 72 h, stronger effect = higher value.
A short description of assay [13]: suppressors of polyQ aggregation in yeast, 75Q-TubU reporter (AID 1593). The note with it: Yeast 75Q polyglutamine aggregation reporter.
Assay [14] can be described thus: inhibitors of mitochondrial cytochrome c release, biochemical, purified mitochondria (AID 1603).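 Note: mouse liver mitochondria challenged with calcium chloride; signal normalized to the plate average as 100%.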 The note with it: stronger effect = lower value.
Assay [15] can be described thus: inhibitors of polyQ protein aggregation (AID 1604). Particulars: polyglutamine-induced protein aggregation inhibition assay; stronger effect = higher value; tested at 2.5 µM.
Assay [16] is described as follows: differential killing of epithelial or mesenchymal cells, primary screen, imaging, PC-3E GFP, TEM4-18 mCherry, co-culture (AID 1345086;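 active = compounds killing one labelled cell type while sparing the other, by normalised counts and ratio limits, not self-fluorescent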;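 for all read-outs here: cells exposed to compound for 72 h before imaging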;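 for red/green cell ratio (normalised): normalised mesenchymal count divided by normalised epithelial count so high means epithelial killing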). Particulars: imaging cell counts, at 1 µM; for red/green cell ratio (normalised): actives lie on both sides.
In assay [17] the test system is Aerobactin synthetase IucA (Klebsiella pneumoniae hvKP1). Kind of assay: Biochemical IucA enzyme inhibition primary screen of the Spectrum library (AID 1346200; call rule not given here;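 note: 100% = wells without compound and 0% = wells lacking enzyme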). Particulars: malachite green pyrophosphate, A620, at 8 µM, stronger effect = lower value.
The target in assay [18] is NAD(+) hydrolase SARM1 (Homo sapiens) (UniProt Q6SZW1). The assay is described as follows: SARM1 TIR NADase inhibitors, cell lysate, NAD-Glo luminescence (AID 1508614;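 active = compound whose remaining NAD level is above about 45 nM, limit read from the data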;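 note: higher remaining NAD means stronger inhibition of SARM1 NADase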). Particulars: SAM-TIR HEK293T lysate NADase, at 1 µM, stronger effect = higher value.
Assay [19] deals with Mitogen-activated protein kinase 7 (Homo sapiens) (UniProt Q13164). Kind of assay: ERK5 transactivation activators in reporter cells, primary screen, cell-based, HTS (AID 1508626;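 active = luciferase signal above three times the same-plate solvent-only control wells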;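 note: luciferase driven by Gal4-ERK5 fusion binding five Gal4 sites before minimal TATA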). Particulars: HeLa Gal4-ERK5 transactivation, 18 h, at 5 µM, stronger effect = higher value.
The mark [20] stands for this setting: measured here: relative caspase fold change +Dox/-Dox.
Where [21] appears, read: measured here: total cells with miR-34 induction, stronger effect = lower value.
Setting [22] is: measured here: total cells without miR-34 induction.
Setting [23] is: MELAS cybrid survival, CellTiter-Glo 48 h, stronger effect = higher value.
The mark [24] stands for this setting: Rieske KO mouse fibroblast survival, CellTiter-Glo 72 h.
Setting [25] is: measured here: epithelial PC-3E GFP cell survival.
Setting [26] is: measured here: mesenchymal TEM4-18 mCherry cell survival.

Several values for one entry are separate records, joined by “and”; a condition that tells them apart may be missing. Identical values can stand only once. Activity calls are given as the source filed them.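 Rule for the calls, unless noted: active = z-score of at least 1.8 in each of two replicates, scored against plate mean and spread of sample wells; inactive = the rest.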

Sequence of Mitogen-activated protein kinase 7 (Homo sapiens) (Q13164 whole entry, looked up, the tested form may be a part): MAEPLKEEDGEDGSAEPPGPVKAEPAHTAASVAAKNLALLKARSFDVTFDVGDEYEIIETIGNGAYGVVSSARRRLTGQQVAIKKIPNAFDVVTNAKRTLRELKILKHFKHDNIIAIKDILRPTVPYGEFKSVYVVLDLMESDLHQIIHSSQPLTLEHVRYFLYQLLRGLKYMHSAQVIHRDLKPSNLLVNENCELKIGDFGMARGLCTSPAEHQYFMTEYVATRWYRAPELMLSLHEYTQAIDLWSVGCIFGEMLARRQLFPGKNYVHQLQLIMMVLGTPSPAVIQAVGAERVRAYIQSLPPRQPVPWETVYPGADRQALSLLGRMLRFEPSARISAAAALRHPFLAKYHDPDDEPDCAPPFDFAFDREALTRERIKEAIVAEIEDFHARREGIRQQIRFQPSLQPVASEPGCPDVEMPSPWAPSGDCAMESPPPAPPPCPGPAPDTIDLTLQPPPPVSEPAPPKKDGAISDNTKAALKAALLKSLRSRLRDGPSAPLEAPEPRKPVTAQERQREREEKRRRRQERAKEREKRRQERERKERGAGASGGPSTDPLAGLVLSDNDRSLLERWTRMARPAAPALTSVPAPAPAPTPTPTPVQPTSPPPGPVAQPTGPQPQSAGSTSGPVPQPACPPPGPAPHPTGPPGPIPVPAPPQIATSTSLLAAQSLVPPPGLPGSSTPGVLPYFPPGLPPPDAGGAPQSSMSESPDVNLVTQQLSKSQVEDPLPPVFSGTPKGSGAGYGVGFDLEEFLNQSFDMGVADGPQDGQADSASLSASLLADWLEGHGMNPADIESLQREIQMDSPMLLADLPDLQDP
Sequence of NAD(+) hydrolase SARM1 (Homo sapiens) (Q6SZW1 whole entry, looked up, the tested form may be a part): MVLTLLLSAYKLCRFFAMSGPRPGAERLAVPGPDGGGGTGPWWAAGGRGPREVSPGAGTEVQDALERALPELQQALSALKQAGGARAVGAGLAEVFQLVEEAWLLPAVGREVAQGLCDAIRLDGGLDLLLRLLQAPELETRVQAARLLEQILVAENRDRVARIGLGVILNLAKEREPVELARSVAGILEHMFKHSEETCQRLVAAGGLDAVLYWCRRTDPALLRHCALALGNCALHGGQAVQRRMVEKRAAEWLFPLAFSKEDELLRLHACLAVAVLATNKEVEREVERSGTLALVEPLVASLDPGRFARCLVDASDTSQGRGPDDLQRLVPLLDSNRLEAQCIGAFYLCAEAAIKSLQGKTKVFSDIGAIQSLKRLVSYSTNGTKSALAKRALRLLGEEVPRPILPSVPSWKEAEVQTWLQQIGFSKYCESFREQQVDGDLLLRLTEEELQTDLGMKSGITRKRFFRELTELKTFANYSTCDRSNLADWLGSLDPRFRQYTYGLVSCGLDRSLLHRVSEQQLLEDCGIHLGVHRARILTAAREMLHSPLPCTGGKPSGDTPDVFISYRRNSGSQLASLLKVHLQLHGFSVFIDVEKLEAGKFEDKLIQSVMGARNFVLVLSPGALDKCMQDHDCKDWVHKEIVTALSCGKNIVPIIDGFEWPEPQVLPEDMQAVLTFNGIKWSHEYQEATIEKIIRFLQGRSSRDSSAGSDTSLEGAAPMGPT

Broadly, the viability is the share of living cells, or the viability signal relative to a control. With `NC(=O)OCCCc1ccccc1`, in assay [1], the parasite load remaining was 136% (inactive). In assay [1], this molecule showed a viability of 89.7%. The nuclear beta-catenin stimulation in assay [2] (at 10 µM) is 0.8% (inactive); in [2] (stimulation, at 2 µM), 0.3%. For the same molecule, the insulin secretion stimulation in assay [3] was -2.9% (inactive). Further, the viability decrease in assay [4] was -9.45% (inactive). Moreover, in assay [5], the tube area decrease is 18% (inactive). In addition, the GLP1 secretion stimulation in assay [6] is 0.9% (inactive). The inhibition of viability in [7] is 4.5% (inactive). The viability decrease (inhibition) in [8] was -4.9% (inactive); in assay [9] it was -16.8% (inactive). Moreover, the fold change in assay [10] (stronger effect = lower value) is 0.887 (inactive); in [10] (setting [20]), 1.34. Moreover, the figures for the cell count in assay [10] (setting [21]) and in assay [10] (setting [22]) were 9650 and 10900, respectively. Moreover, the values for the z-score in assay [11] (setting [23]), in assay [11] (setting [24]) and in assay [12] were -0.606 (inactive), -0.33 and 0.64 (inactive), respectively.
`Nc1ccncc1` had a score in [13] of 1.34. In addition, in assay [14], the cytochrome c release ratio turned out to be 0.88. The inhibition of aggregation in assay [15] was -27.8%. In assay [1], the parasite load remaining is 151% (inactive) and 61% (inactive). In addition, the viability in assay [1] is 71.5% and 95.5%. The nuclear beta-catenin stimulation is -0.9% (inactive) in assay [2] (at 10 µM) and 0.7% in assay [2] (stimulation, at 2 µM). Moreover, in [3], the insulin secretion stimulation was 0% (inactive). Further, the viability decrease in assay [4] is -0.55% (inactive). In assay [5], the tube area decrease is -8.7% (inactive). Moreover, the GLP1 secretion stimulation in [6] was 2.4% (inactive). The inhibition of viability in assay [7] was 1.7% (inactive). Further, the viability decrease (inhibition) is 11.9% (active) in [8] and -6.35% (inactive) in [9]. In addition, the red/green cell ratio (normalised) in assay [16] was 0.8 (inactive). Also, the values for the normalised cell number in assay [16] (setting [25]) and in assay [16] (setting [26]) were 1.23 and 0.99, respectively. Moreover, the activity remaining in assay [17] is 105% (inactive). Further, in assay [18], the remaining NAD was 10 nM (inactive). Also, in [19], the luciferase signal is 32 AU (inactive). Further, the z-score in assay [12] is 0.855 (inactive) and 0.215 (inactive).
On to `CCC(COC(=O)c1cc(OC)c(OC)c(OC)c1)(c1ccccc1)N(C)C` (stereo unspecified), for which the parasite load remaining in assay [1] was 36% (inactive). In assay [1], this molecule registered a viability of 62.6%. Also, the nuclear beta-catenin stimulation in [2] (at 10 µM) was 5.9% (inactive); in assay [2] (stimulation, at 2 µM), 1.2%. Also, the insulin secretion stimulation in assay [3] was 2.2% (inactive). In addition, the viability decrease in assay [4] is 49% (inactive). Moreover, in [5], the tube area decrease was 19.3% (inactive). The GLP1 secretion stimulation in assay [6] is 5.8% (inactive). The inhibition of viability in [7] was 64.3% (active). Further, the results for the viability decrease (inhibition) in [8] and in assay [9] were 22.7% (inactive) and 20.6% (inactive), respectively. For the same molecule, in [16], the red/green cell ratio (normalised) is 1 (inactive). Further, the normalised cell number in [16] (setting [25]) and in assay [16] (setting [26]) was 1.04 in each case. Also, the activity remaining in assay [17] is 102% (inactive). The fold change in assay [10] (stronger effect = lower value) is 0.96 (inactive) and 0.993 (inactive); in assay [10] (setting [20]), 0.946 and 0.715. Further, the cell count was 9130 and 7380 in assay [10] (setting [21]); 9520 and 7430 in assay [10] (setting [22]). Moreover, the z-score in assay [11] (setting [23]) is -0.0948 (inactive) and -0.436 (inactive); in [11] (setting [24]) it was -0.0807 and -0.229; in assay [12], -1.25 (inactive). The remaining NAD in assay [18] was 10 nM (inactive). In assay [19], the luciferase signal was 28 AU (inactive).
Regarding `CN[C@@H]1C[C@@H](c2ccc(Cl)c(Cl)c2)c2ccccc21`, the parasite load remaining in assay [1] is 4.35% (inactive). Further, in [1], the viability was 29.3%. Moreover, the nuclear beta-catenin stimulation in [2] (at 10 µM) is 63.1% (active); in assay [2] (stimulation, at 2 µM), 1.4%. Moreover, the insulin secretion stimulation in assay [3] was 6.2% (inactive). Further, the viability decrease in assay [4] was 99.9% (active). In addition, in assay [5], the tube area decrease was 108% (active). In addition, the GLP1 secretion stimulation in assay [6] is -0.3% (inactive). For the same molecule, the inhibition of viability in [7] is 100% (active). The viability decrease (inhibition) was 103% (active) in [8] and 102% (active) in assay [9]. Further, the fold change in assay [10] (stronger effect = lower value) was 0.889 (inactive) and 0.782 (inactive); in assay [10] (setting [20]) it was 0.588 and 1.76. The cell count in assay [10] (setting [21]) is 306 and 538; in assay [10] (setting [22]), 344 and 689. In addition, the z-score in [11] (setting [23]) was -1.52 (inactive); in assay [11] (setting [24]) it was -1.03; in assay [12] it was -1.29 (inactive) and -0.78 (inactive).

The record behind these values is PubChem BioAssay.
